Only some compounds are listed: those with a hit (about 9.4% of all), similar ones and a draw of the others.
ELG1 genotoxic: qHTS screen for small molecules that induce genotoxicity in human embryonic kidney (HEK293T) cells expressing luciferase-tagged ELG1; HEK293T ELG1-luciferase reporter, luminescence, 16 h; Potency, µM (series often up to 46 µM), usual class: activators; 330,000 compounds, 1.3% hits; note: nearly all actives have a fitted effect of over 60% in size
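Luminescence read-out: rising ELG1-luciferase signal, reflecting elevated ELG1 protein under genetic stress, flags genotoxic compounds. Cells were treated for 16 hr at 37 °C before ONE-Glo detection.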
FLuc counter: qHTS profiling assay for firefly luciferase inhibitor/activator using purifed enzyme and Km concentrations of substrates (counterscreen for miR-21 project); Luciferin 4-monooxygenase (Photinus pyralis), P08659; purified FLuc, Km substrates, luminescence inhibition; Potency, µM (series often up to 57.5 µM), hits mostly inhibitors; 360,000 compounds, 6.9% hits; AID 588342, 2011; note: nearly all actives have a fitted effect of over 55% in size
Target sequence (P08659 whole entry, looked up): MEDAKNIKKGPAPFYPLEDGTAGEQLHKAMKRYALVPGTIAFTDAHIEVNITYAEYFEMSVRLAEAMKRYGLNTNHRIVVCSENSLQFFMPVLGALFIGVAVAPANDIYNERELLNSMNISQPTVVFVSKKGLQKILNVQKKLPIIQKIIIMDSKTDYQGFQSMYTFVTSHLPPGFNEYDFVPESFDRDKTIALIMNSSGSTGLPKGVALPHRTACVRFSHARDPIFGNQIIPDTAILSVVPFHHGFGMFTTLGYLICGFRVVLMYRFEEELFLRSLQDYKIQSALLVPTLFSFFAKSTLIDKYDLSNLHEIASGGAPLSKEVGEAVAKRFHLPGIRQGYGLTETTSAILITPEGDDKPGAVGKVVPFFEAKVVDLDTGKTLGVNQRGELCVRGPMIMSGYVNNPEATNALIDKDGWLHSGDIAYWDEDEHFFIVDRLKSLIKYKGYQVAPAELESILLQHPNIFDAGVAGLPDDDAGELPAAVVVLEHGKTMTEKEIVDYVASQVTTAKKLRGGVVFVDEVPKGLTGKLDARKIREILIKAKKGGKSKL
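Biochemical qHTS of compounds, final roughly 60 µM downward over six points, against 10 nM purified firefly luciferase using Km concentrations of substrates (10 uM D-luciferin, 10 uM ATP) in Tris acetate pH 7.5 buffer; luminescence output.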
ELG1 DNA repair: qHTS screen for small molecules that inhibit ELG1-dependent DNA repair in human embryonic kidney (HEK293T) cells expressing luciferase-tagged ELG1; Potency, µM (top dose mostly 46.1 µM), usual class: inhibitors; AID 504467, 2011; 330,000 compounds, 2.3% hits; HEK293T ELG1-luciferase reporter, luminescence, 16 h; DNA damage induced by 5-fluorouridine; note: nearly all actives have a fitted effect of over 55% in size
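DMSO vehicle served as the neutral condition. Each well held 2,000 cells given 5-fluorouridine plus compound; after 16 hr at 37 °C/5% CO2, ONE-Glo was added and luciferase measured 30 min later.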
Rab9 prom act: qHTS Assay for Rab9 Promoter Activators | Potency, µM (titrated, usually from 9.22 µM), most hits filed as activators | 320,000 compounds, 2.8% hits | Huh7 Rab9 promoter-luciferase reporter, luminescence, 24 h; note: nearly all actives have a fitted effect of over 60% in size
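Cell-based reporter: Huh7 stable for Rab9 promoter-driven luciferase, plated in reduced-serum medium with 10% FBS at 1500 cells/well, compound-treated 24 h at 37 °C, luminescence read after 10 min reagent.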
SMN2 splice up: qHTS Assay for Enhancers of SMN2 Splice Variant Expression; HEK293 SMN2-luciferase splicing reporter, luminescence, 30-36 h; Potency, µM (top dose mostly 46.1 µM), actives largely listed as activators; 210,000 compounds, 2.8% hits; AID 1458, 2008; note: nearly all actives have a fitted effect of over 55% in size
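qHTS luciferase splicing reporter: luminescence rises when SMN2 exon 7 is included in transfected HEK293 cells. Compound exposure lasted 30-36 h at 37C, with 4.5 mM final sodium butyrate as control, followed by a ONE-Glo read.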
NPC1 promoter act: qHTS Assay for NPC1 Promoter Activators; Huh7 NPC1 promoter luciferase reporter, 24 h; Potency, µM (doses to about 9.22 µM), most hits filed as activators; 320,000 compounds, 2.4% hits; AID 485313, 2010; note: nearly all actives have a fitted effect of over 60% in size
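Huh7 reporter cells (NPC1 promoter driving luciferase) are dosed with compound for 24 h at 37 °C, 5% CO2; luciferase detection reagent is then added and luminescence measured after 10 min at ambient temperature.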
Hits are given with their value; n = inactive; u = inconclusive; x = no result shown; [ ] = dose if it differs, or a comment. Calls come from the whole dose curve; as a rule, active = well fitted curve in the direction sought with a large enough effect; inconclusive = small, poorly fitted or top-dose-only effect, or another doubt; inactive = no such curve, though single readings can be large; an effect the other way counts as inactive or inconclusive.

SMILES	ELG1 genotoxic	FLuc counter	ELG1 DNA repair	Rab9 prom act	SMN2 splice up	NPC1 promoter act
Cc1noc(C)c1COc1ccccc1C(=O)NCCOc1ccccc1	n	n	n	n	x	n
N#Cc1ccccc1NC(=O)COc1ccc2c(c1)OCO2	u	21µM	u	3.5µM	x	4µM
Cc1ccc(Cc2nc3ccccc3nc2SCC(=O)N2CCCCC2)cc1	x	n	x	x	x	x
O=C(/C=C/c1c(Cl)cccc1Cl)NCc1ccco1	n	n	u	u	n	n
c1ccc(Nc2ccc(-n3ccnc3)nn2)cc1	n	u	n	n	n	n
O=C(CCCc1ccccc1)Nc1ccc2c(c1)OCCO2	2.06µM	2.13µM	u	0.447µM	6.31µM	0.501µM
O=C(CN1CCN(Cc2ccc(Cl)cc2)CC1)N/N=C/c1cccc(F)c1	n	n	u	n	x	n
O=C1CN(C(=O)COC(=O)CCC(=O)c2ccc(F)cc2)c2ccccc2N1	n	x	n	x	x	x
CC1CCCN(c2ccc(C(=O)NCc3cccs3)cn2)C1 (configuration not stated)	u	19µM	u	u	13µM	u
COc1cccc(C(=O)Nc2cc3cc(OC)ccc3oc2=O)c1	x	n	x	x	n	x
Cc1ccc2nc(NC(=O)C3CCN(S(=O)(=O)c4cccnc4)CC3)sc2c1	n	n	16µM	n	n	n
COc1ccc(C(=O)Nn2cnc3scc(-c4cccs4)c3c2=O)c(O)c1	7.31µM	15.1µM	u	2.51µM	12.6µM	2.82µM
COc1cccc(C(=O)Nc2ccc(NC(=O)C3CC3)cn2)c1	u	7.6µM	u	3.2µM	n	2µM
O=C(c1cc(-c2ccc(Br)cc2)on1)N1CCCC1	2.06µM	1.51µM	u	0.501µM	x	0.631µM
O=[N+]([O-])c1cccc(/C=N/N=C\c2ccccc2)c1	n	3.38µM	n	n	x	n
COc1ccc(CC(=O)Nc2cccc(C(=O)O)c2C)cc1	n	u	u	n	16µM	n
Oc1ccc(-c2csc(-c3cccnc3)n2)c(O)c1	u	3µM	u	u	u	u
O=C(COC(=O)c1ccc(Br)o1)Nc1nc2ccccc2s1	n	n	n	n	n	n
O=C(NNC(=O)c1ccccc1C(=O)O)c1ccc(-c2ccccc2)cc1	n	17µM	u	n	n	n
CC(C)Cc1cc(C(=O)NCc2cccnc2)no1	n	n	u	n	n	n
N#Cc1ccc(CS(=O)(=O)c2nnnn2C2CCCCC2)cc1	x	x	x	x	n	x
Nc1ccc(Nc2nc(-c3cccs3)cs2)cc1	n	n	n	n	x	n
COc1ccc(Cl)cc1C(=O)Nc1ccccc1N1CCN(C(=O)C(C)C)CC1	n	n	u	n	x	n
Cc1cc(=O)[nH]c(SCCCOc2ccccc2Cl)n1	n	24µM	n	n	n	n
Cc1nnc(Nc2ccc(Cl)cc2)s1	n	u	n	n	x	n
SMILES	ELG1 genotoxic	FLuc counter	ELG1 DNA repair	Rab9 prom act	SMN2 splice up	NPC1 promoter act
Cc1ccc(-n2nc3c(n2)/C(=N/O)CC/C3=N\O)cc1	u	9.53µM	u	3.16µM	12.6µM	u
O=C(/C=C/c1ccc(Cl)cc1)N1CCOCC1	n	26.9µM	u	u	x	u
CC(C)COC(=O)N1CCCC1C(=O)O (configuration not stated)	n	n	u	3.2µM	n	n
CC(C)(C)c1ccc(C(=O)n2cnc3ccccc32)cc1	n	3.38µM	u	n	x	n
COc1cccc(NC(=O)C2CCCN(c3ncnc4onc(-c5ccc(F)cc5)c34)C2)c1 (configuration not stated)	x	n	x	x	x	x
CN(C(=O)c1ccco1)c1nc(-c2ccc(F)cc2)cs1	u	2.7µM	u	2.8µM	x	3.5µM
COc1ccc(NC(=O)c2ccc3c(c2)OCO3)cc1Cl	u	1.9µM	u	1.4µM	14µM	0.89µM

Screens as filed in PubChem.
